# VHR inh abs – DUSP3 (human) phosphatase inhibition; P51452; 290,000 compounds, 0.52% hits; inhibition, % at 13.3 µM; recombinant VHR phosphatase, pNPP absorbance; in the data active means inhibition above about 50%
# Vc quorum ag – induces V. cholerae light production without autoinducers | V. cholerae BH1578 lux reporter, luminescence, 6 h | activation, % at 18.7 µM | 350,000 compounds, 0.16% hits | AID 588436; in the data active means activation mostly above about 9.7%, no sharp cut-off
# PrPC surface inh – cell surface PrPC inhibition, primary TR-FRET screen | TR-FRET read-out | inhibition, % at 13.8 µM | 370,000 compounds, 0.43% hits; in the data active means inhibition above about 24%; further: 0% = median of the test wells and 100% = reference compound wells
# SSB-PriA inh – inhibitors of Klebsiella pneumoniae PriA binding to SSB C-terminal tail; inhibition, % at 33 µM; 430,000 compounds, 0.6% hits; AlphaScreen SSBct-PriA binding, biotinylated peptide; in the data active means inhibition mostly above about 37%, no sharp cut-off; inactive means mostly below about 20%;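 further: plate controls were negative control peptide for no effect and reference peptide for full effect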
# CCHFV vOTU inh – blocks the CCHF virus ovarian tumor domain protease. CCHFV vOTU protease, Pep-AMC fluorescence. inhibition, % at 11.5 µM. 370,000 compounds, 0.55% hits. AID 651958; in the data active means inhibition above about 30%; further: 0% = vehicle wells with enzyme and 100% = no enzyme wells
# TcdB inh – inhibitors of Clostridioides difficile toxin B glycohydrolase; TcdB glycohydrolase enzymatic assay, plate reader; inhibition, % at 9.99 µM; 350,000 compounds, 0.24% hits; in the data active means inhibition above about 10%
# PrPC confirm – confirmation of inhibitors of cell surface human prion protein. AID 743200. cell surface PrPC level, TR-FRET. 1,500 compounds, 65% hits. inhibition, % at 13.8 µM. shares compounds with PrPC surface inh; in the data active means inhibition above about 25%
# LD9 cytotox – counter-screen for PrPc inhibitors: cytotoxicity in LD9 cells | luminescence viability | AID 743201 | 1,500 compounds, 29% hits | shares compounds with PrPC surface inh | inhibition, % at 13.8 µM; in the data active means inhibition above about 9.5%
# Starred values were filed as active, the others as inactive; i = inactive; . = no result given. A selection: hits, their analogues and other compounds. The true share with any hit is near 1.5%.
SMILES,VHR inh abs,Vc quorum ag,PrPC surface inh,SSB-PriA inh,CCHFV vOTU inh,TcdB inh,PrPC confirm,LD9 cytotox
COc1ccc2c(c1)CCC1(C)CC(=O)C(Br)=C21 (centres undefined),.,i,42*,.,-162,4,68*,-4
CSc1cccc(N2C(=O)NC3CC2(C)Oc2ccccc23)c1 (centres undefined),.,.,.,3,.,.,.,.
CCCc1nc(SCC(=O)NNC(=O)C2CCCCC2)c2ccccc2n1,4,i,41*,-18,-11,.,110*,-3
O=C(O)C(=Cc1ccccc1[N+](=O)[O-])c1ccc2c(c1)OCO2,.,i,27*,.,-16,-2,0,-7
O=c1[nH]cc(I)c2cccnc12,.,.,.,45,.,.,.,.
COc1ccc(NC(=O)NNC(=O)COc2ccc3cc(Br)ccc3c2)cc1OC,-23,1,42*,-14,4,0,69*,-7
Cc1ccc(S(=O)(=O)N(C)c2ccc(C(=O)Nc3nccs3)cc2)cc1,.,.,.,14,.,.,.,.
O=C(CSc1nnc(Cc2cccs2)n1-c1ccccc1)Nc1ccc2c(c1)OCCO2,-1,0,1,10,-2,.,.,.
O=C(Nc1ccc(Br)c2ccccc12)c1ccc2ccccc2c1O,13,i,35*,2,-1,1,64*,21*
CC1CCC(N(C)C(=O)CN2C(=O)NC(c3ccccc3)(c3ccccc3)C2=O)CC1 (centres undefined),.,i,-7,.,16,0,.,.
CCn1nnnc1NCc1ccc(Cl)cc1,11,7,2,2,16,0,.,.
CCCCOc1ccc(/C(O)=C2/C(=O)C(=O)N(Cc3cccnc3)C2c2ccncc2)c(C)c1 (centres undefined),6,-6,45*,.,6,.,70*,2
CC1=C(C(=O)Nc2ccccc2)[C@H](c2ccc(Br)cc2)n2nc(-c3ccco3)nc2N1,.,.,.,-11,.,.,.,.
COc1ccccc1Oc1ccc2c(c1)C(=O)N(CC1CCCO1)C2=O (centres undefined),5,1,47*,-11,-13,1,1,-4
O=C(NCc1ccccn1)c1coc(=O)c(Br)c1,-1,i,27*,8,-26,.,-2,0
Cc1cccc(NC(=O)CSc2nnc(-c3ccncc3)n2CC2CCCO2)c1 (centres undefined),20,-2,60*,5,14,-13,4,-7
COc1ccc(OCCNC(=O)c2ccc3nc(C)c(N(C)C(=O)CCc4ccccc4)n3c2)cc1,.,-5,59*,.,9,4,-3,0
COC(=O)/C(C(C)=O)=C(/C=C/C=C/N(C)C)N(C)C,10,i,50*,-9,-7,2,7,4
Cc1ccc(NC(=O)Nc2c[nH]c3ccccc23)cc1Cl,.,.,.,-10,.,.,.,.
CCN(CC)CC(=O)NC1CCCc2c1cnn2-c1cc(F)cc(F)c1 (centres undefined),.,-1,5,1,3,-4,.,.
CNC(=O)C[C@@H]1CC[C@@H]2[C@H](COC[C@H](O)CN2C(=O)c2ccccn2)O1,.,.,.,.,.,1,.,.
CC1CCCN(C(=O)CSc2cnc3ccccc3n2)C1 (centres undefined),2,-2,39*,10,-6,2,71*,0
Cc1ccc(OCC(=O)Nc2nc(-c3ccccn3)cs2)c(C)c1,.,-6,-3,4,6,6,.,.
O=C(Cn1c(-c2cccnc2)nc2ccccc21)NCc1ccc(F)cc1,.,.,.,-18,.,.,.,.
CC(=O)N1CCCc2cc(S(=O)(=O)N3CCCC(C(=O)Nc4cccc(F)c4)C3)ccc21 (centres undefined),32,i,36*,13,7,1,24*,11*
SMILES,VHR inh abs,Vc quorum ag,PrPC surface inh,SSB-PriA inh,CCHFV vOTU inh,TcdB inh,PrPC confirm,LD9 cytotox
COc1cc(/C=N\NC(=O)c2ccc(C(=O)N/N=C\c3ccc(O)c(OC)c3)cc2)ccc1O,.,.,.,1,.,.,.,.
Cc1ccc(Cl)cc1NC(=O)c1ccc(Cn2cc(Cl)cn2)cc1,-11,0,27*,-15,7,1,24,3
COc1cc(C(=O)NC2CCCCN(Cc3cccc(C(F)(F)F)c3)C2=O)cc(OC)c1OC (centres undefined),.,.,49*,.,2,.,8,-7
CCOc1ccccc1NC(=O)C(=O)NCc1ccc(C(=O)c2ccco2)s1,.,.,.,-6,.,.,.,.
Cc1ccc(C)c(NC(=O)CSc2nnc(CNC(=O)c3cccc(F)c3)n2-c2cccc(C(F)(F)F)c2)c1,.,.,.,-13,.,.,.,.
Cc1ccc(O)c2ncccc12,.,.,.,36,.,.,.,.
